# Screening results (PubChem)
# MBNL1-CUG inh – qHTS Assay for Inhibitors of MBNL1-poly(CUG) RNA binding; hit rate 0.036% among 280,000; TR-FRET MBNL1-His/biotin-(CUG)12 binding, 665/545 ratio; Potency, µM (series often up to 57.5 µM), for inactives: at the top dose activity change, negative = inhibition, usual class: inhibitors; Muscleblind-like protein 1 (Homo sapiens), Q9NR56; active = well fitted inhibition curve with a large enough effect in the signal ratio, with a control signal flat, not every such curve was filed as active; inconclusive = small, poorly fitted or top-dose-only effect, or effect the other way, or a change in a side signal; inactive = no such curve, though single readings can be large or run the other way; the % refers to the signal ratio; also: potency is read from the fitted curve at half-maximal effect; % is scaled to controls: 0 for no effect and ±100 for the full control effect
#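 Inhibition of protein-RNA binding appears as loss of TR-FRET between terbium anti-His antibody on MBNL1-His and streptavidin-XL665 on biotin-(CUG)12. Activity is normalized to buffer-only and uninhibited-complex controls.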
# TRPV1 potentiator – HTS Assay for Compounds that Act as Potentiators of the Vanilloid Receptor 1 | Transient receptor potential cation channel subfamily V member 1 (Homo sapiens), Q8NER1 | TRPV1-expressing cells, Fluo-8 calcium influx, capsaicin EC20 potentiation | potentiation, % at 8.33 µM | hit rate 0.02% among 320,000; in the data active = potentiation above about 80%; inconclusive = between about 30% and that limit; also: 0% is about no effect
#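 Fluo-8 calcium influx in TRPV1-expressing cells, kinetic read (ex 480/em 520 nm). Compound added and read 3 min for agonist activity, followed by capsaicin at EC20 final and 2 min further read for enhancement.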
# TRPV1 ag – HTS Assay for Compounds that Act as Agonists of the Vanilloid Receptor 1. Transient receptor potential cation channel subfamily V member 1 (Homo sapiens), Q8NER1. AID 540275, 2011. activation, % at 8.33 µM. hit rate 0.19% among 320,000. TRPV1-expressing cells, Fluo-8 calcium influx, agonist mode; in the data active = activation above about 80%; inconclusive = between about 30% and that limit; also: 0% is about no effect
#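 TRPV1-expressing cells were cultured overnight at 35.5C and loaded with Fluo-8 calcium dye for 40 to 90 min at room temperature. After a 10 s baseline, compound was added and calcium influx was read kinetically for 3 min (ex 480/em 520 nm).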
# KCNH2 WT inh – qHTS for Inhibitors of KCHN2 3.1: Wildtype qHTS | Voltage-gated inwardly rectifying potassium channel KCNH2 (Homo sapiens), Q12809 | U2OS, BacMam KCNH2, thallium flux FluxOr; hits give low values | activity change, % at 1.84 µM | hit rate 0.37% among 340,000 | AID 720551, 2013;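 active = maximum activity change below -70%; inconclusive = maximum activity change between -70% and -50%; inactive = maximum activity change above -50%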; also: % is scaled to controls: 0 for no effect and ±100 for the full control effect
# Target sequence (Q12809 whole entry, looked up): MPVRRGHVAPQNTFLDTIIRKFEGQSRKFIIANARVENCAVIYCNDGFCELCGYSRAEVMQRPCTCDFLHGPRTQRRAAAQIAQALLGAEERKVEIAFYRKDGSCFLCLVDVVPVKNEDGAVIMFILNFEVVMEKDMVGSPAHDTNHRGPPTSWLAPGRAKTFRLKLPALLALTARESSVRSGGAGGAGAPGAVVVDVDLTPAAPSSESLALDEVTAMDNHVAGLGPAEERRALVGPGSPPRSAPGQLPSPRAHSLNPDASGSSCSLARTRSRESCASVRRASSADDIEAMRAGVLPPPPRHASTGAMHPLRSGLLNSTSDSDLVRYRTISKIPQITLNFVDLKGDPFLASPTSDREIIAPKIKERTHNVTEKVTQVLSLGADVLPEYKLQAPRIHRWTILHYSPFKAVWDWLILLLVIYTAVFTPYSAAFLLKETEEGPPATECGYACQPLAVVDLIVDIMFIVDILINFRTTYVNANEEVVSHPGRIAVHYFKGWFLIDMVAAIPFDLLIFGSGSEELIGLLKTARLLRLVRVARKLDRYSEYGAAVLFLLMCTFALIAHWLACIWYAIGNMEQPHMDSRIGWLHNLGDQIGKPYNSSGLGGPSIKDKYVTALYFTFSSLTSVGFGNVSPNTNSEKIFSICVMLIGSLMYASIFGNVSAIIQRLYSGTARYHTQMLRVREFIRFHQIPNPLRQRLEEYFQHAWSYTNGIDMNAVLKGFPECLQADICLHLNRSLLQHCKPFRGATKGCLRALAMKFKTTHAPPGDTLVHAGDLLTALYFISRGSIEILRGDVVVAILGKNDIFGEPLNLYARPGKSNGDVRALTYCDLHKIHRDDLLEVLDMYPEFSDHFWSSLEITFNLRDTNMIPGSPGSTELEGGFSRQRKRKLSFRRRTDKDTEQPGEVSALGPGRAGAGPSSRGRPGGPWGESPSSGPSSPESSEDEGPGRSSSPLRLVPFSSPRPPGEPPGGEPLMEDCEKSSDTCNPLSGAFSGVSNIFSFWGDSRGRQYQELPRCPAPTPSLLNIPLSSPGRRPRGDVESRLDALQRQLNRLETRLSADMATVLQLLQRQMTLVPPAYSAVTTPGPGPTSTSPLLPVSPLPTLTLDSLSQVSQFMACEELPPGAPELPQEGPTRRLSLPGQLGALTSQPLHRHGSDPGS
#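 U2OS cells were transduced with wild-type KCNH2 virus (2.03 x 10^8 / mL) for 4 h at room temperature, then cultured overnight at 37 C. Thallium flux was read with FluxOr dye. Rate constants were normalized to DMSO controls.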
# KCNH2 3.1 block – qHTS for Inhibitors of KCHN2 3.1: Mutant qHTS; U2OS KCNH2 3.1, thallium flux FluxOr; hits give low values; activity change, % (tested at about 1.8 µM); hit rate 0.95% among 340,000;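 active = maximum activity change below -70%; inconclusive = maximum activity change from -70% to -50%; inactive = maximum activity change above -50%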;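 also: thallium influx rate constant from kinetic fluorescence after stimulation buffer; % is scaled to controls: 0 for no effect and ±100 for the full control effect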
#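 Thallium flux read-out: FluxOr dye with Red40 quencher in HBSS/HEPES, 45 min at RT. Rate constants from kinetic reads were normalized to positive and negative DMSO controls. Cells: U2OS virally expressing the 3.1 isoform.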
# * = called active by the depositor; ? = inconclusive; . = no result shown. An excerpt weighted towards active compounds, which were near 1.3% of everything screened.
SMILES,MBNL1-CUG inh,TRPV1 potentiator,TRPV1 ag,KCNH2 WT inh,KCNH2 3.1 block
N/C(=N\OC(=O)c1ccc2c(c1)OCO2)c1cccc([N+](=O)[O-])c1,?,-11,25,1,27
COc1cc(OC)cc(C(=O)NCCS(=O)(=O)N2CCN(Cc3ccccc3)CC2)c1,.,10,4,3,-25
Cc1ccccc1NS(=O)(=O)c1ccc(OCC(=O)NCC2CCCO2)cc1 (configuration not stated),-6%,-2,1,-172*,-184*
CNC(=O)C(=O)NCC1OCCN1S(=O)(=O)c1ccc(C)cc1 (configuration not stated),-5%,-6,-3,-207*,-5
CC(C)c1ccc(OCC(=O)Nc2ccncc2)cc1,0%,-14,95*,-6,-4
O=c1c2ccccc2ncn1Cc1ccc(Cl)cc1,-6%,3,0,2,-98*
CC(=O)c1cccc(NC(=O)Cc2cccs2)c1,3%,-9,5,0,3
CCC1CCC(N2CCN(c3ccc([N+](=O)[O-])cc3)CC2)CC1 (configuration not stated),?,-2,-10,-124*,-101*
CCC(=O)N(CCC(Cc1ccccc1)c1ccco1)Cc1ccco1 (configuration not stated),12%,-6,25,3,21
CS(=O)(=O)N1CCN(c2ccccc2NC(=O)Cc2ccccc2)CC1,-2%,-1,3,5,5
CCCCCCCCC(=O)NC(NC(=S)N1CCOCC1)C(Cl)(Cl)Cl (configuration not stated),1%,-7,83*,-30,22
Cn1c2ccccc2c2ncn(Cc3ccco3)c(=O)c21,3%,1,-3,-22,2
O=C(CSc1ccc(Cl)cc1)N1CCN(c2ccc([N+](=O)[O-])cc2Cl)CC1,15%,0,2,?,-88*
CC(NC(=O)c1ccccc1NC(=O)c1ccccc1)C(=O)N1CCOCC1 (configuration not stated),.,7,80*,1,-6
COCC1CCCN(C(=O)c2ccc3nc(Cc4cccc(Cl)c4)oc3c2)C1 (configuration not stated),-1%,-16,1,-7,-10
CCc1ccc(CN2CCC(n3nccc3NC(=O)c3ccccc3Cl)CC2)cc1,-4%,-2,-3,-97*,-103*
CC(C)(C)c1oc(C(=O)O)cc1CN1CCOCC1,4%,3,-1,1,34
CCN1/C(=C/c2cc[n+](CCCS(=O)(=O)[O-])c3ccccc23)Sc2ccccc21,?,13,-4,-5,9
CCOc1ccc(CN2CCN(c3ncnc4scc(-c5ccccc5)c34)CC2)cc1,-5%,-6,3,-141*,-116*
COc1ccccc1CC(O)CC1c2c(cc3c(c2OC)OCO3)CCN1C (configuration not stated),.,.,.,23,-1
O=C(O)C1(Cc2nc3ccccc3[nH]2)CCCC1,5%,2,1,-4,-19
COc1ccc2[nH]c(CN3CCC(n4nccc4NC(=O)C4CC4)CC3)c(C)c2c1,-1%,15,1,?,-76*
Cc1cc(=O)oc2cc(NC(=O)Cc3ccccc3[N+](=O)[O-])ccc12,9%,-13,8,-2,-3
CNC(=O)c1cc2cc(OC)ccc2n1CCN(Cc1ccccc1)Cc1ccccc1,21%,-15,?,9,-75*
Cc1ccc(CNC(=O)CN2CCC(C(N)=O)CC2)cc1,3%,-2,-1,-5,3
CC(C)N(C)CCOC(=O)C1COc2ccccc2O1 (configuration not stated),1%,-4,-5,1,-204*
O=C(c1cc(-c2ccc(Cl)c(Cl)c2)on1)N1CCOCC1,-2%,4,80*,-4,9
